# From PubChem
# PLCb3 inh: human PLC-beta3 inhibitors, primary screen, biochemical, fluorescence. 1-phosphatidylinositol 4,5-bisphosphate phosphodiesterase beta-3 (Homo sapiens), Q01970. Purified PLC-beta3, fluorogenic substrate. inhibition, % at 12.2 µM. 0.18% of 370,000 active. AID 720704, 2013; in the data active = inhibition above about 11%;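 note: 0% = median of compound wells on plate and 100% = full blocker control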
# ADAM10 inh: human ADAM10 inhibitors, primary screen, biochemical, QFRET, HTS; Disintegrin and metalloproteinase domain-containing protein 10 (Homo sapiens), O14672; recombinant ADAM10, EDANS/DABCYL FRET peptide cleavage, 3 h; inhibition, % at 7 µM; 0.62% of 370,000 active;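 active = inhibition above a per-campaign cutoff equal to the mean of compounds falling between control-based bounds plus 3 SD, cut at about 20% in these data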;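 note: 0% = DMSO wells while the 100% control is not disclosed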
# ADAM17 inh: ADAM17 inhibitors, primary screen, biochemical, QFRET; recombinant ADAM17, EDANS/DABCYL FRET peptide cleavage; inhibition, % at 6.95 µM; 0.83% of 370,000 active; AID 720648, 2013;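 active = inhibition above the mean of compounds lying between control limits plus 3 SD, set per campaign, cut at about 8.5% in these data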;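 note: 0% = DMSO-only wells as the low control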
# PLCg1 inh: PLC-gamma1 enzyme inhibitors, primary screen, biochemical, fluorescence, purified enzyme. fluorogenic substrate. inhibition, % at 12.2 µM. 0.84% of 370,000 active. AID 720700, 2013
# KLK7 zymogen act: proKLK7 zymogen activators, primary screen, biochemical, fluorescence intensity. purified proKLK7, EDANS-DABCYL substrate fluorescence; 100% is mature enzyme control, 0% vehicle. 0.9% of 370,000 active. Kallikrein-7 (Homo sapiens), P49862. activation, % at 7 µM;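 active = activation above the mean of all tested compounds plus 3 SD, computed per campaign excluding outliers beyond control limits, cut at about 13% in these data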
# ADAM10 ctr: ADAM10 inhibitors, counter-screen for ADAM17 exosite inhibitor project, biochemical, FRET, human ADAM10; shares compounds with ADAM17 inh; recombinant ADAM10, EDANS/DABCYL FRET peptide cleavage, 3 h; inhibition, % at 6.95 µM; 47% of 2,900 active; AID 743256, 2014;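 active = mean inhibition over the triplicate runs exceeds the activity threshold set in the earlier primary screen, cut at about 20% in these data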;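 note: 0% = DMSO wells and 100% = marimastat wells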
# ADAM17 confirm: ADAM17 inhibitors, hit retest, confirmation, biochemical, QFRET peptide cleavage; 65% of 2,900 active; shares compounds with ADAM17 inh; inhibition, % at 6.95 µM; AID 743257, 2014; recombinant ADAM17, EDANS/DABCYL QFRET peptide cleavage;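 active = mean inhibition across replicates above the hit cutoff set in the primary screen, cut at about 8.5% in these data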;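 note: 0% = DMSO wells and 100% = marimastat wells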
# PLCgamma1 ctr: PLC-gamma1 enzyme inhibitors, counter-screen for PLC-beta3 inhibitor project, biochemical, fluorescence; shares compounds with PLCg1 inh; purified PLC-gamma1, fluorogenic substrate; inhibition, % at 12.3 µM; 3.1% of 3,300 active; AID 743258, 2014
# PLCbeta3 conf: PLC-beta3 inhibitor confirmation, biochemical, fluorescence, purified enzyme | inhibition, % at 12.3 µM | 1% of 3,300 active | fluorogenic substrate fluorescence | shares compounds with PLCg1 inh; in the data active = inhibition above about 11%
# * hit, by the source's call; x = not tested or not shown. Only some compounds are listed: those with a hit (about 2.9% of all), similar ones and a draw of the others. Cut-off read from the data, not from the text of the source, unless noted: active = inhibition above about 9.5%; inactive = the rest.
SMILES,PLCb3 inh,ADAM10 inh,ADAM17 inh,PLCg1 inh,KLK7 zymogen act,ADAM10 ctr,ADAM17 confirm,PLCgamma1 ctr,PLCbeta3 conf
CC1CCN(N=Nc2nc3c([nH]2)c(=O)n(C)c(=O)n3C)CC1,8.3,12.5,17.0*,9.9*,0.5,10.2,9.3*,-1.8,3.2
CCC(C)CNC(=O)CN1C(=O)C2CCCCN2C(=O)c2ccccc21 (stereo not given),-0.8,-14.8,-5.4,-3.9,0.6,x,x,x,x
O=C(O)c1cc([N+](=O)[O-])ccc1-c1ccc([N+](=O)[O-])cc1C(=O)O,12.4*,-7.5,9.4*,20.1*,0.1,1.4,1.5,4.3,2.1
CC1CCN(C(=O)COC(=O)c2ccc3ccccc3n2)CC1,-9.1,-17.0,-2.8,0.4,-0.3,x,x,x,x
CC(=O)N1CCN(c2ccc(NC(=O)c3cc4ccccc4o3)cc2)CC1,-7.9,5.6,-2.7,2.0,-0.3,x,x,x,x
Cc1ccc(NS(=O)(=O)c2ccc(NC(=O)CSc3ccc(Cl)cc3)cc2)c(C)c1,7.3,17.2,9.0*,12.8*,0.0,27.8*,10.9*,-5.3,-4.8
N#Cc1ccccc1CSc1ccccn1,11.1*,12.0,9.1*,9.0,0.9,-8.1,-0.1,-5.5,-8.1
O=C1[C@@H](C2CCCCC2)[C@@H]2c3ccccc3C=NN2[C@@H]2c3ccccc3C=NN12,-4.4,-5.3,-1.6,-1.2,0.0,x,x,x,x
COC(=O)[C@]12C[C@H](CC(=O)NCc3ccc(C)o3)C(=O)N(Cc3ccccc3)C1=C[C@H](C(C)(C)C)O[C@@H]2C,8.1,9.0,10.2*,10.2*,0.3,10.9,5.7,-9.0,-5.1
COc1ccc(Cn2cc(F)c(=O)n(CCC(C)C)c2=O)cc1[N+](=O)[O-],7.0,15.7,9.8*,13.0*,0.4,-4.2,0.4,-6.5,-1.1
COC(=O)[C@]12C[C@H](CC(=O)NCc3ccc(OC)c(OC)c3)C(=O)N(CCC3=CCCCC3)C1=C[C@H](C1CCCC1)O[C@@H]2C,-0.4,15.9,3.5,-0.5,0.5,x,x,x,x
CCc1ccccc1NC(=O)CN(C)C(=O)COC(=O)c1c(Cl)cccc1Cl,-7.1,-0.9,-5.0,3.5,-0.4,x,x,x,x
Cn1c(CSCc2ccc(F)cc2)nnc1SCC(=O)N1CCN(c2ccccc2)CC1,6.2,3.3,0.8,3.2,0.0,x,x,x,x
O=C(COC(=O)/C=C/c1ccc(F)cc1)NC1CCCC1,-8.6,-13.4,4.3,-2.3,0.2,x,x,x,x
CN(CCc1ccccc1)C(=O)c1ccc(NC(=O)Cc2ccc(NC(=O)C3CCN(C(=O)C4CCCC4)CC3)cc2)cc1,5.1,5.2,10.6*,10.3*,0.6,9.2,9.8*,6.6,3.0
O=C(CCNC(=O)c1ccccc1Cl)Nc1cc(C(F)(F)F)ccc1Cl,0.1,-2.9,-4.3,-0.7,-0.2,x,x,x,x
CCC(C)(C)n1nnnc1CN(Cc1cc2cc(OC)ccc2[nH]c1=O)C1CCCC1,-101.6,-106.9,-38.9,-67.4,1.6,x,x,x,x
O=C(CSc1nnc(Cc2ccccc2)n1-c1cccc(Cl)c1)NNC(=O)Cc1ccccc1,9.3,16.5,15.0*,10.2*,-0.2,10.3,4.8,-9.4,-4.2
Cc1cc(NS(=O)(=O)c2ccc(NC(=O)Cc3ccc(Cl)c(F)c3)cc2)no1,-3.9,-10.3,-4.6,-2.2,-0.2,x,x,x,x
CCOC(=O)[C@@]12CCCC3=C1N(CCC3)C(=O)[C@H]2CC(=O)NCc1cccs1,0.8,-2.0,-1.4,0.6,-0.2,x,x,x,x
Cc1ccc(C)c(S(=O)(=O)N2CCN(CC(=O)NC(=O)NCc3ccco3)CC2)c1,-1.8,7.8,3.4,2.6,0.0,x,x,x,x
CNC(=O)C1CC(=O)N/C(=N/N=C(\C)c2cccs2)S1 (stereo not given),11.5*,8.2,10.0*,7.4,0.1,18.3,13.5*,-1.4,0.2
COC(=O)[C@]12C[C@H](CC(=O)NCCCCc3ccccc3)C(=O)N(Cc3ccccc3)C1=C[C@H](C(C)C)O[C@@H]2C1CC1,4.6,17.1,16.8*,10.2*,1.1,25.9*,13.2*,-3.4,-1.1
O=C1OC(Cc2ccccc2)(c2ccccc2)c2ccccc21 (stereo not given),11.1*,18.5,11.5*,11.3*,0.8,7.8,1.9,0.1,0.3
CN(C(=O)COC(=O)COc1ccc(N(C)S(=O)(=O)c2ccc(Cl)cc2)cc1)c1ccccc1,-0.9,15.7,18.4*,11.8*,1.0,18.3,6.1,-1.9,-0.8
SMILES,PLCb3 inh,ADAM10 inh,ADAM17 inh,PLCg1 inh,KLK7 zymogen act,ADAM10 ctr,ADAM17 confirm,PLCgamma1 ctr,PLCbeta3 conf
CC1CCCC(C)N1C(=O)COC(=O)COc1ccc(C#N)cc1 (stereo not given),-3.7,1.8,9.8*,11.2*,0.5,4.0,7.2,-1.6,1.8
CC(=O)NC(c1cccc(F)c1)c1nc(/C=C/c2ccccc2)cs1 (stereo not given),8.1,9.0,11.3*,10.2*,0.7,10.6,5.5,-8.1,-6.4
COc1ccc(CC(=O)NNC(=O)CSc2nnc(Cc3ccc(OC)cc3)n2-c2ccccc2)cc1,-0.1,1.1,0.4,-2.6,0.2,x,x,x,x
CC(C)(C)S(=O)(=O)/C(C#N)=C/c1cccn1S(=O)(=O)c1ccccc1,3.0,5.4,9.4*,15.8*,0.6,24.3*,11.8*,3.0,2.9
CCCCn1c(-c2csc3c2CCCC3)n[nH]c1=S,-3.5,5.6,12.8*,14.8*,0.3,9.5,4.9,-2.5,-3.7
CCCCN1CCC(=O)C(C(=O)OCC)=C1C(=O)OCC,3.9,-13.8,-3.2,-1.4,-0.9,x,x,x,x
CC(C)CN1CN2Cc3cc(F)ccc3C2CS1(=O)=O (stereo not given),-5.0,-4.6,-1.4,-2.5,-0.4,x,x,x,x
COc1ccc(CN2CN3Cc4cc(F)ccc4C3CS2(=O)=O)cc1 (stereo not given),-1.5,1.1,0.9,-1.5,0.0,x,x,x,x
